Source: PubChem BioAssay (NCI)
The panel holds about 79,000 compounds, 15% with a hit somewhere; the sample as a whole holds those more often. Unmarked numbers belong to inactive results. Activity calls are given as the source filed them. Cut-off read from the data, not from the text of the source: active = growth inhibition above about 70%; inactive = the rest.

Experiment: NCI Yeast Anticancer Drug Screen. Data for the cln2 rad14 strain (AID 165);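 note: 0% = growth equal to vehicle treated cultures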
Conditions: S. cerevisiae cln2 rad14 strain, active compounds read high
Description: Growth inhibition of yeast strains with defined genetic alterations is measured as a screen for potential anti-cancer activity. Selected strains with alterations in DNA damage repair or cell cycle control were exposed to compounds and growth inhibition was measured relative to vehicle treated controls. The strain used in this assay is cln2 rad14

[1] = at 5.0 µM (retest, dose inferred, filed as 0.5)
[2] = at 50.0 µM (retest, dose inferred, filed as 5.0)

Structure (SMILES)	growth inhibition [1] [%]	growth inhibition [2]	growth inhibition (at 50.0 µM)
CN(CCOc1ccc(Cl)cc1)CCOc1ccc(Cl)cc1	11	97% (active)	99.5% (active)
C[n+]1c(/C=C/c2ccc(/C=N/NC(=O)c3ccc(C(=O)N/N=C/c4ccc(/C=C/c5cn6ccccc6[n+]5C)cc4)cc3)cc2)cn2ccccc21	33	98% (active)	85.7% (active)
CCN(CC)CCC(=O)Nc1ccc2sc3ccccc3c(=O)c2n1	21	11%	21.4%
Cc1ccc(NC(Nc2ccc(C)cc2C)=C(C(Cl)=C(Cl)Cl)[N+](=O)[O-])c(C)c1	27	98% (active)	98.7% (active)
O=C1C(CCSc2ccccc2)C(=O)N(c2ccccc2)C1c1ccccc1 (configuration not stated)	33	97% (active)	91.2% (active)
COc1cc(OC)c(CSCC(NC(=O)OCC2c3ccccc3-c3ccccc32)C(=O)O)c(OC)c1 (configuration not stated)	52	99% (active)	98.4% (active)
CNC(=O)OCc1c2ccncc2c(C)c2c1[nH]c1ccccc12	44	84% (active)	83.2% (active)
CCCCCCCN1C(=O)c2ccccc2C1=O	-7	-8%	30.6%
NC(CS)C(=O)NCCNc1ccc(NCCNC(=O)C(N)CS)c2c1C(=O)c1c(O)ccc(O)c1C2=O (configuration not stated)	20	-57%	74.2% (active)
O=C(NCCCCN1CC2CCCC2C1)C(C1CCCCC1)C1CCCCC1 (configuration not stated)	22	96% (active)	43.9%
CCOP(=O)(OCC)/C(C#N)=C/c1ccc(-c2ccc(F)cc2F)o1	16	99% (active)	60.6%
CCOC(=O)/C(=C/c1cccc(Cl)c1)N(CC)CC	43	94% (active)	87.5% (active)
C/C(=N\OCC(O)CNCCSCc1ccccc1)c1ccccc1Cl (configuration not stated)	14	61%	66.8%
C=C(C(=O)OC)N1C(=O)CC(C)C1=O (configuration not stated)	6	30%	47.4%
